# Assay results taken from PubChem BioAssay (NCATS).
# Records with an inconclusive call do not appear. A call without a number means that no potency is given here. Values without a mark were called inactive. Active and inactive are the calls of the source. Calls follow the shape of the dose curve; as a rule, active = well fitted cell-killing curve with a large enough effect; inconclusive = small, poorly fitted or top-dose-only effect, or effect the other way; inactive = flat fitted curve, though single readings scatter.
# System: Tov-21-G
# Assay: Primary qHTS to identify gynecologic anti-cancer compounds using libraries of approved drugs and bioactive compounds (AID 1345084); also: nearly all actives have a fitted effect of over 55% in size
# Details: Gynecologic cancer cell panel viability, ATPlite luminescence, 48 h; series mostly up to 57.5 µM
# Method in brief: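 Cells, 1,000 per well, plated 16 h, then exposed 48 h at 37 C to compounds. Viability by ATPlite luminescence after 15 min at room temperature.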
# Potency is read from the fitted curve at half-maximal effect.
Structure (SMILES),Potency,"activity change, negative = cytotoxicity"
O=C(Nc1ccn(Cc2ccc(O)cc2C(F)(F)F)n1)c1c(F)cccc1F,inactive,
CC(O)C(C)n1ncn(-c2ccc(N3CCN(c4ccc(OCC5COC(Cn6cncn6)(c6ccc(Cl)cc6Cl)O5)cc4)CC3)cc2)c1=O (stereo not drawn),inactive,
CN(C)C(=O)Nc1cccc(-c2ccc(N(C)C)cc2)c1,inactive,
C[C@@H]1CCCN1CCc1cc2cc(-c3ccc(C#N)cc3)ccc2o1,inactive,
Cc1cc(C(=O)Nc2cc(Nc3ccc4c(/C=C/c5ccccn5)n[nH]c4c3)ccc2F)n(C)n1,inactive,
COc1nc2ccc(Br)cc2cc1[C@@H](c1ccccc1)[C@@](O)(CCN(C)C)c1cccc2ccccc12,inactive,
Cn1ncc(Cl)c1-c1cc(C(=O)N[C@H](CN)Cc2ccc(F)c(F)c2)oc1Cl,0.708 µM (active),
C=C1CC[C@@H](O)[C@]2(C)C[C@H]3OC(=O)C(=C)[C@H]3CC12 (stereo partly drawn),inactive,
C[C@@H]1O[C@@H](O[C@H]2[C@@H](OC(=O)[C@]34CCC(C)(C)CC3C3=CCC5[C@@]6(C)C[C@H](O)[C@H](O[C@@H]7O[C@H](CO)[C@@H](O)[C@H](O)[C@H]7O[C@@H]7OC[C@@H](O)[C@H](O)[C@H]7O)[C@@](C)(C(=O)O)C6CC[C@@]5(C)[C@]3(C)CC4)OC[C@H](O)[C@@H]2O)[C@H](O)[C@H](O)[C@H]1O[C@@H]1OC[C@@H](O)[C@H](O)[C@H]1O (stereo partly drawn),,0.0725% [at 6.55 µM]
COc1ccc(N2CCN(C(=O)c3cc4c(s3)-c3ccccc3S(=O)(=O)C4)CC2)cc1,inactive,
C=C1/C(=C/C=C2\CCC[C@]3(C)[C@@H]([C@@H](C)OCCC(O)(CC)CC)CC[C@@H]23)C[C@@H](O)C[C@@H]1O,inactive,
O=C(NO)c1ccc(CC(=O)N(CCO)c2ccccc2)cc1,inactive,
Fc1ccc(N2CCCCC2)c(NC(=S)c2ccncc2)c1,inactive,
CCC(C(C)O)n1ncn(-c2ccc(N3CCN(c4ccc(OCC5COC(Cn6cncn6)(c6ccc(F)cc6F)C5)cc4)CC3)cc2)c1=O (stereo not drawn),inactive,
NC(=O)N1CCC(CC(=O)N2CCC(C3c4ncc(Br)cc4CCc4cc(Cl)cc(Br)c43)CC2)CC1 (stereo not drawn),inactive,
CC(C)c1cccc(C(C)C)c1NC(=O)Nc1ccc(Sc2ccc([N+](=O)[O-])cc2)cc1,inactive,
CCCCNc1ncc(-c2ccc(CN3CCOCC3)cn2)c(NC2CCC(O)CC2)n1 (stereo not drawn),inactive,

Structure (SMILES),Potency,"activity change, negative = cytotoxicity"
COc1ccc2nc3n[nH]c(C)c3c(NCCOCCO)c2c1,inactive,
CC(=O)C1(C)CCC2C3C=C(C)C4=CC(=O)CCC4(C)C3CCC21C (stereo not drawn),inactive,
CC(=O)OC1C(OC(=O)c2ccccc2)C2C(=C(C)CCC2(C)C)C23CCC(C)(C2)C(=O)CC13 (stereo not drawn),inactive,
COc1ccc2[nH]c(=O)c3c(c2c1)OC(C)(C)C=C3,inactive,
CCN(CC)CCCCCCNc1cc(OC)cc2c(C)ccnc12,inactive,
O=C(N[C@@H]1CCCc2c1cnn2-c1ccc(F)cc1F)c1ccccn1,inactive,
CCCc1ccc(OCC(=O)N(Cc2nc(-c3cccnc3)no2)C(C)C)cc1,inactive,
CC(C)OC(=O)N1CCC(Oc2ncnc3c2cnn3-c2ccc(S(C)(=O)=O)cc2F)CC1,inactive,
Cc1c(C2=CCN(C(=O)N(C)C(C)C)CC2)nnn1-c1cccnc1F,inactive,
CC1=C(c2ccc(NC(=O)c3c(F)cccc3F)cc2)CN(c2nccs2)CC1,inactive,
CCCc1cc2c(N3CCN(C4=NCC(C)(C)S4)CC3)ncnc2s1,inactive,
O=C(NCCO)c1cccc(-c2cc(Nc3ccc(OC(F)(F)F)cc3)ncn2)c1,inactive,
CS(=O)(=O)Nc1ccc2oc3c(OC(F)F)ccc(C(=O)Nc4c(Cl)cncc4Cl)c3c2c1,inactive,
O=c1cc(NCCCN[C@@H]2CCOc3c(Br)cc(Br)cc32)[nH]c2ccsc12,inactive,
Clc1ncoc1-c1c[nH]c2ccccc12,inactive,
O=C(NCCCNc1nc(Nc2cccc(CN3CCOCC3)c2)ncc1C1CC1)C1CCC1,15.8 µM (active),
